Only some compounds are listed: those with a hit (about 4% of all), similar ones and a draw of the others.
GALC G270D up: galactocerebrosidase G270D activity enhancement, cell-based | Potency, µM (titrated, usually from 57.5 µM), most hits filed as activators | P54803 | 145M-Twi-hGALC-G270D cells (Twitcher mouse brain line with human GALC G270D), HMU-beta-Gal fluorescence, 48 h | 45,000 tested, 0.1% active; note: potency is the fitted concentration of half-maximal effect; 0% is about no effect; nearly all actives have a fitted effect of over 65% in size
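Live 145M-Twi cells (Twitcher mouse brain-derived, GALC-null) stably expressing human GALC-G270D, with a wild-type GALC line, were compound-treated. Residual GALC activity was then read as fluorescence from 0.1 mM final HMU-β-gal at pH 5.2; higher signal means activation.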
p53null 39C kill: selectivity test: cytotoxicity in p53 null cells, nonpermissive temperature; H1299 p53-null (neo) cells, 39C, ATPlite viability, 24 h; Potency, µM (doses to about 46.1 µM), for inactives: at the top dose activity, negative = cell killing, most hits filed as cytotoxic; 55,000 tested, 0.97% active; AID 904;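 note: potency is the fitted concentration of half-maximal effect; 0% = DMSO only and -100% = full killing by 100 µM tamoxifen; nearly all actives have a fitted effect of over 50% in size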
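Luminescent ATP signal reported cell survival after H1299 lines (neo, p53 null; or p53 A138V) received up to 46 uM compound and 24 hr incubation at 39C.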
OvCa metastasis: inhibitors of ovarian cancer cell adhesion and invasion in omental model | Potency, µM (doses to about 45.8 µM), inactives show at the highest dose activity change, negative = inhibition, most hits filed as inhibitors | 46,000 tested, 0.1% active | SKOV3ip1-GFP adhesion/invasion on 3D omental model, fluorescence;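 note: potency is the fitted concentration of half-maximal effect; plate controls were DMSO wells for no effect and tomatine positive control wells for full effect; nearly all actives have a fitted effect of over 65% in size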
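Adhesion/invasion was scored as fixed GFP-labeled SKOV3ip1 cell counts (488/509 nm), normalized to DMSO and tomatine controls. Cancer cells in serum-free medium, with four compound doses (0.36-46 umol/L), sat 2 hr at RT then 16 hr at 37 C on a 48 hr fibroblast/mesothelial/ECM culture.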
GPR32 ag: GPR32 (DRV1) agonism, beta-arrestin recruitment | O75388 | CHO-K1 GPR32 beta-arrestin PathHunter luminescence, 90 min; zero percent set by DMSO-only wells | activation, % at 76.9 µM | 48,000 tested, 2.5% active;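 active = activation of at least 60% and not above a set upper limit, about 1 call in 100 departs from these limits; inconclusive = activation of 40% to 60%, or above that upper limit; inactive = activation under 40%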; note: 0% is about no effect
Target sequence (O75388 whole entry, looked up): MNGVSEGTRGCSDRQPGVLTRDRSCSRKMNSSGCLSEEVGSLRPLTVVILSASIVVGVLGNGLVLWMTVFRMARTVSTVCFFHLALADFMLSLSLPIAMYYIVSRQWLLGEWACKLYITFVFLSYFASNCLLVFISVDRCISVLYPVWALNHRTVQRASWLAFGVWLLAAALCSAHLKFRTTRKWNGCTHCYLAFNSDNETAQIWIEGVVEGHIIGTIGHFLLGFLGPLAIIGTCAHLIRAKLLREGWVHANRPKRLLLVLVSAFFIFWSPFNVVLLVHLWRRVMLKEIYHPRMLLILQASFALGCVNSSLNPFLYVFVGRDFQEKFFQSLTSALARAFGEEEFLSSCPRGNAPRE
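PathHunter beta-arrestin recruitment in CHO-K1 cells stably expressing ProLink-tagged GPR32. Cells were exposed to compound for 90 min at 37 C, then chemiluminescence was read after 1 h detection at ambient temperature; DMSO served as basal control.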
NTMT1 inhibitor: blocks human N-terminal methyltransferase 1 activity. AID 1645870. Potency, µM (series often up to 114 µM), inactives show at the highest dose activity change, negative = inhibition, most hits filed as inhibitors. 59,000 tested, 2.5% active. NTMT1 MTase-Glo SAH luminescence, purified enzyme;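 note: potency is the fitted concentration of half-maximal effect; plate controls were DMSO vehicle for no effect and no enzyme for full effect; nearly all actives have a fitted effect of over 65% in size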
Target sequence (Q9BV86 whole entry, looked up): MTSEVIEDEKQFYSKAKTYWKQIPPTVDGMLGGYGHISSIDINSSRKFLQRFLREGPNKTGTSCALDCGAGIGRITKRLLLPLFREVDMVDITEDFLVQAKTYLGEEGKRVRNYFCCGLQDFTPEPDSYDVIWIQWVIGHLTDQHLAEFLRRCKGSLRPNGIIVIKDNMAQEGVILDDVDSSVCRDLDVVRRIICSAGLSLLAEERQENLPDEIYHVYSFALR
p53null 32C tox: kills p53 null cells at the permissive temperature; H1299-neo p53 null cells, ATP luminescence, 24 h, 32C; Potency, µM (series often up to 46.1 µM), without a hit: top-dose activity change, negative = cytotoxicity, usual class: cytotoxic; 55,000 tested, 0.62% active; AID 903;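 note: potency is the fitted concentration of half-maximal effect; 0% = DMSO only and -100% = full killing by 100 µM tamoxifen; nearly all actives have a fitted effect of over 55% in size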
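H1299-neo (p53-null) cells, 600/well, were pre-incubated overnight at 37C, then exposed to compounds at up to 46 uM for 24 hr at 32C. Viability was measured as ATP content by luminescence, and AC50 values came from Hill fits.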
Numbers without * were called inactive; i = inactive; ? = inconclusive; . = no result shown; ! = not confirmed by another sample; [ ] = dose if it differs, or a comment. Unless noted, calls come from the whole dose curve; as a rule, active = well fitted curve in the direction sought with a large enough effect; inconclusive = small, poorly fitted or top-dose-only effect, or another doubt; inactive = no such curve, though single readings can be large; an effect the other way counts as inactive or inconclusive.

SMILES	GALC G270D up	p53null 39C kill	OvCa metastasis	GPR32 ag	NTMT1 inhibitor	p53null 32C tox
Cc1cc(Nc2cccc(Cl)c2)nc2ccc(NC(=O)c3cccc(N(C)C)c3)cc12	i	3%	-4%	6	?	0%
CCCc1nn2c(C)c(-c3ccccc3)nc2s1	i	10µM*	3%	-2	-9%	7.9µM*
COc1ccc(N2CCN(C(=O)C(C)n3nc(C)c4sc5ccccc5c4c3=O)CC2)cc1 (stereo unspecified)	i	13µM*	?	-26	-15%	-20%
C[C@@H](Oc1cc(-n2cnc3ccc(CN4CCN(C)CC4)cc32)sc1C(N)=O)c1ccccc1C(F)(F)F	.	.	1%	.	8.9µM*	.
CN1CCN(C(=O)c2cnn(-c3cccc(F)c3)c2C2CCN(C(=O)OC(C)(C)C)CC2)CC1	i	5%	7%	-12	12%	5%
COc1ccc(C(=O)N2CCC(C(=O)c3ccc(F)cc3)CC2)cc1	.	17%	.	.	.	-3%
COc1ccc(CSc2nc3ncccc3[nH]2)cc1	i	11µM*	i	9	?	11µM*
CC(C)c1onc(-c2c(Cl)cccc2Cl)c1COc1ccc(/C=C/c2cccc(C(=O)O)c2)c(Cl)c1	.	.	.	.	32µM*	.
COc1ccc(CCNC(=O)C(=O)NCC(c2cccs2)S(=O)(=O)c2ccc(F)cc2)cc1 (stereo unspecified)	i	10%	3%	85*	0%	8%
C=C1CCCC2(C)CCC(C(C)(C)OC3OC(C)C(O)C(O)C3OC(=O)/C(C)=C\C)CC12 (stereo unspecified)	.	.	.	.	-2%[29.8 µM]	.
CCOc1ccc(CNC(=O)CSc2cc(=O)n(CC)c3ccccc23)cc1	i	-15%	-35%	47	4%	-4%
O=C(c1ccc[nH]1)c1cc(Cl)ccc1NC(=O)[C@@H]1CCCN1	.	.	.	.	3%	.
Cc1cccc(CNS(=O)(=O)c2ccc(-c3coc(C)n3)cc2)c1	i	25%	i	98*	-12%	6%
CCOC(=O)c1ccc(NC(=O)CSc2nnc(CNC(=O)c3ccc(OC)cc3)n2CC)cc1	i	?	i	0	79µM*	-9%
O=C(CS(=O)(=O)c1cccc2nsnc12)N1CCN(c2cccc(C(F)(F)F)c2)CC1	i	16%	i	88*	7%	-4%
COc1ccc(-c2nc3cc(NC(=O)Cc4ccc(Cl)cc4)ccc3o2)cc1OC	i	10µM*	-3%	30	?	?
COc1ccccc1-c1nc(CNC(=O)Nc2ccccc2)c(C)o1	i	-8%	5%	23	-8%	-12%
Cc1nc(Nc2ncc(C(=O)Nc3c(C)cccc3Cl)s2)cc(N2CCN(CCO)CC2)n1	i	.	?	28	22µM*!	.
COc1ccccc1N(CC(=O)NCCSCc1cccc(Cl)c1)S(C)(=O)=O	i	19%	-14%	88*	-2%	4%
CCOc1ccc(-c2cn3c(n2)sc2cc(C(=O)NCCCN(CC)CC)ccc23)cc1	i	4%	?	-9	40µM*	-3%
O=C(Nc1cc(Cl)cc2c1[nH]c1cnccc12)c1cccnc1	.	.	-1%	.	18µM*!	.
Cc1cccc(OCC(=O)Nc2ccc3nc(Nc4cccc(C(F)(F)F)c4)cc(C)c3c2)c1	i	-2%	-4%	76*	10%	-7%
Cc1ccc(/C=C/C(=O)Nc2ccc3nc(N4CCC(C)CC4)cc(C)c3c2)cc1	i	-11%	6%	-8	89µM*	-5%
Cc1ccc(-c2cc(C(=O)NCc3cnn(C)c3C)c3ccccc3n2)cc1C	i	0.79µM*	-6%	31	-21%	?
O=C([C@@H](Cc1ccc(O[S+](=O)([O-])c2cccnc2)cc1)N[S+](=O)([O-])c1cccc2cccnc12)N1CCN(c2ccccc2)CC1	.	.	.	.	6%	.
SMILES	GALC G270D up	p53null 39C kill	OvCa metastasis	GPR32 ag	NTMT1 inhibitor	p53null 32C tox
Cc1cc(NCc2ccc(NC(=O)Cc3ccc(Cl)c(Cl)c3)cc2)no1	.	.	.	.	-5%	.
CC(=O)Nc1sc2c(c1-c1ccc3c(c1)OCO3)CCNC2	.	.	.	.	5%[57.5 µM]	.
CCOC(=O)c1c(NC(=O)c2ccc(S(=O)(=O)N3CCC(C)CC3)cc2)sc2c1CCN(C(C)C)C2	i	21%	i	78*	9%	-1%
CCCCOc1ccc(CC/C=C2\SC(=O)N(CCN)C2=O)cc1	.	.	.	.	50µM*	.
O=C(CCc1ccccc1Br)NCCc1nc2ccccc2[nH]1	.	.	.	.	11%	.
Cc1cc(-c2cc(O)ccc2Cl)cc2nnc(Nc3ccc(OCCN4CCCC4)cc3)nc12	.	.	.	.	20µM*	.
Cc1ccc(NS(=O)(=O)c2ccc3c(c2)NC(=O)CCS3)c(Br)c1	i	-21%	i	120*	4%	-11%
Cc1ccc2nc3c(cc(C(=O)NC4CCCC4)c(=N)n3C(C)C)c(=O)n2c1	i	36%	-3%	-6	2%	-3%
CC(C)(C)OC(=O)N1CCC(c2c(C(=O)N3CCCCC3)cnn2-c2cccc(F)c2)CC1	10µM*	-12%	2%	2	2%	-1%
CCC(C)S(=O)(=O)c1oc(-c2ccc(F)cc2)nc1S(=O)(=O)c1ccc(F)cc1 (stereo unspecified)	i	-17%	3.5µM*	13	15%	25µM*
COCCCn1c(=N)c(C(=O)NC2CCCC2)cc2c(=O)n3cccc(C)c3nc21	25µM*	7%	i	-4	?	3%
COc1cc(N2CCC(N3CCN(C)CC3)CC2)ccc1Nc1ncc(Cl)c(Nc2ccccc2P(C)(C)=O)n1	.	.	.	.	0%	.
COc1ccc(C2N=C(Nc3nc4ccccc4o3)NC3=C2C(=O)CCC3)cc1 (stereo unspecified)	.	.	.	.	9%	.
Cc1cc(-c2nc(-c3ccc(OC(F)(F)F)cc3)no2)nn1Cc1ccnc(N2CCN(C3CC3)CC2)c1	.	.	.	.	2%[57.5 µM]	.
COc1ccc(C(CC(=O)Nc2ccc(F)c(Cl)c2)N2Cc3ccccc3C2=O)cc1OC (stereo unspecified)	i	9%	7%	-5	89µM*	0%

Source: PubChem (National Center for Advancing Translational Sciences (NCATS))
